SNCA viab count: counter-screen for SNCA expression inhibitors: cell viability; HEK-293-SNCA-luc viability, GF-AFC fluorescence, 24 h; Potency, µM (titrated, usually from 57.1 µM), without a hit: at the top dose activity change, negative = cytotoxicity, actives largely listed as cytotoxic; actives 0.12% (n = 150,000);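 further: potency means the concentration at half of the fitted maximal effect; 0% = DMSO-treated cells and -100% = medium-only wells without cells; nearly all actives have a fitted effect of over 30% in size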
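Cytotoxicity counterscreen: after 24 h compound treatment of genome-edited SNCA-luciferase HEK-293 cells, live-cell protease substrate GF-AFC read by fluorescence after 30 min; activity scaled between DMSO (0%) and medium-only (-100%), curves Hill-fitted.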
SNCA expr inhib: inhibitors of alpha-synuclein (SNCA) gene expression; Potency, µM (highest dose often 57.2 µM), without a hit: at the highest dose activity change, negative = inhibition, usual class: inhibitors; AID 1671194; HEK-293 SNCA-luciferase knock-in, luminescence, 24 h; actives 0.17% (n = 140,000);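 further: potency means the concentration at half of the fitted maximal effect; plate controls were DMSO cells for no effect and cell-free wells for full effect; nearly all actives have a fitted effect of over 45% in size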
IP6K1 inh: inhibitors of human IP6K1; Q92551; IP6K1 kinase, ADP-Glo luminescence, 2 h; stronger effect = lower value; actives 0.81% (n = 140,000); activity change, % (series mostly up to about 58 µM); AID 1645851; in the data active means activity change below about -25%; further: on the % scale 0 is the no-effect control and ±100 the full control effect
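ADP-Glo luminescence measures ADP made by human IP6K1 during a 2 h RT reaction with ATP/IP6 (mix at 1.3 mM/130 uM); top library doses 57.5 and 19.1 uM final.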
KDM5B inh: KDM5B demethylase inhibition. KDM5B demethylase, FDH-coupled NADH fluorescence (FDH is formaldehyde dehydrogenase). AID 1347165. actives 2.6% (n = 220,000). Potency, µM (series often up to 57.7 µM), usual class: inhibitors; further: potency means the concentration at half of the fitted maximal effect; 0% is about no effect; nearly all actives have a fitted effect of over 70% in size
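Coupled FDH/NAD⁺ fluorescence readout. KDM5BΔAP 200 nM final; compound titration, 10 min RT preincubation; substrate mix 12.5 µM H3K4me3, 25 µM 2-OG, 50 µM Fe(II), 100 µM ascorbate, 0.25 mM NAD⁺, 0.25 U/mL FDH; ΔRFU over 30 min.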
* = called active by the depositor; i = inactive; ? = inconclusive; . = no result given; [ ] = another dose, or the depositor's remark. Shown are actives, neighbours in structure and some others; about 2.9% of the full set was active somewhere. Unless noted, the call rests on the fitted dose curve; in most records, active means well fitted curve in the direction sought with a large enough effect; inconclusive means small, poorly fitted or top-dose-only effect, or another doubt; inactive means no such curve, though single readings can be large; an effect the other way counts as inactive or inconclusive.

SMILES	SNCA viab count	SNCA expr inhib	IP6K1 inh	KDM5B inh
CC1(COc2ccccc2)COc2ccc(C(=O)NCc3cccs3)cc2N1 (centres undefined)	-1.1%[87.6 µM]	9.0%[87.6 µM]	13.2	31.6µM*
C1=C(CCNc2ncncc2-c2nc(-c3ccccc3)no2)CCCC1	6.0%	16.6%	-6.3	28.2µM*
CCOC(=O)c1cccc(NC(=O)N2CC[C@@H](CC(=O)NCCN(C)C)[C@@H](CC)C2)c1	4.7%[87.6 µM]	-16.7%[87.6 µM]	3.8	i
CN(C)C[C@@H]1CN(c2ccccn2)C[C@H]1NC(=O)c1ccsc1	6.5%	0.8%	0.3	22.4µM*
COc1cc(F)ccc1-c1ccnc2nc(C3CCCCC3)nn12	-7.6%	9.0%	-1.4	28.2µM*
COc1cccc(CNC(=O)CCNc2cnc3cnccn23)c1	?	0.9%	10.7	20µM*
CC(=O)N1CCC(N2CC[C@@H](CO)N(C)c3ncccc3C2)CC1	4.8%[87.6 µM]	0.8%[87.6 µM]	3.5	35.5µM*
O=C(NCCCO)c1ccc2c(c1)C1(CCN(CC3CC3)C1)CN2Cc1ccccc1 (centres undefined)	3.7%[87.6 µM]	-2.7%[87.6 µM]	-6.1	35.5µM*
COc1ccc(CNC(=O)c2cc(-c3ccc(F)cc3)nc3c2cnn3C)cc1	.	.	-11.4	.
NCCc1nc2cccnc2n1-c1ccccc1	-18.7%	29.8%	3.6	i
O=C(c1cc2sccc2[nH]1)N1CC2CC(C1)[C@@H]1CCCC(=O)N1C2 (some centres undefined)	-7.9%	-9.8%	1.2	i
CSCC[C@@H]1NC(=O)c2cc(NC(=O)c3ccc4ccn(C)c4c3)ccc2NC1=O	1.2%	-6.0%	-14.2	25.1µM*
CC(C)N1CC[C@@H]2[C@H]1C(=O)NC[C@H](CCC(=O)N1CCc3ccccc31)N2C	-6.0%[87.6 µM]	0.7%[87.6 µM]	-0.7	i
COc1ccc(-c2ccc3nnc(CNC(=O)c4ccco4)n3n2)cc1	8.7%	8.6%	5.6	31.6µM*
COc1ccc(CN2CC3ON=C(C(=O)O)C3C2)cc1 (centres undefined)	0.5%[87.6 µM]	3.8%[87.6 µM]	2.8	i
CN(C)C[C@@H]1CN(c2ccccn2)C[C@H]1NC(=O)Cn1c(=O)oc2ccccc21	4.0%	13.1%	19.1	22.4µM*
O=C(c1ccsc1)N(Cc1cccs1)C1CC1	.	.	.	i
Cc1ccc(Sc2c(C)nn(C(=O)c3ccc(Br)cc3)c2C)cc1	-7.5%	3.8%	-8.5	i
Cn1nc(C2CCCNC2)c2c(C(=O)NCC(F)(F)F)cc(C3CC3)nc21 (centres undefined)	2.2%	14.8%	4.1	?
Cn1ccc2c(C(=O)NCc3cccnc3)nc(-c3cccc(O)c3)cc21	-20.9%[87.6 µM]	25.6%[87.6 µM]	8.3	39.8µM*
CN(c1ccccc1)S(=O)(=O)c1nnc(NC(=O)c2ccccc2)s1	3.2%	-10.5%	15.0	i
COc1ccc(CC(=O)N2CCC[C@H]2c2nc(-c3ccc(OC)c(OC)c3)no2)cc1Cl	-2.2%	38.5%	9.0	?
CO[C@@H]1COCC[C@H]1NC1CCN(c2ncc3ccc(F)cc3n2)CC1	-8.6%	27.6%	5.8	28.2µM*
COc1ccc(CC(=O)N2CCN(c3ccc4nnc(C)n4n3)CC2)cc1	.	.	14.8	.
CC(C)c1c(C(=O)NCc2cccnc2N2CCOCC2)cnn1-c1ccc(F)cc1	.	.	.	i
SMILES	SNCA viab count	SNCA expr inhib	IP6K1 inh	KDM5B inh
CCn1cc(-c2cc(C(=O)N3CCCCCC3)c3cccc(C)c3n2)cn1	?	2.7%	0.7	31.6µM*
COc1ccc(CN2CCNC(=O)C2CC(=O)NCc2ccco2)c(F)c1 (centres undefined)	1.7%	7.8%	4.3	10µM*
COc1ccc(CCNC(=O)c2nc3cccnc3n(CCc3ccccc3)c2=O)cc1	3.8%[12.5 µM]	-18.6%	6.8	.
Cc1ccc(-c2nnc([C@H]3CCN(c4ncccn4)C3)o2)cc1	-3.3%[87.6 µM]	18.6%[87.6 µM]	23.0	39.8µM*
O=c1c2cc(-c3cccs3)nn2ccn1CC(O)c1cccc(Cl)c1 (centres undefined)	-7.8%	13.1%	1.8	20µM*
COc1ccc(NC(=O)c2ccc(Cl)cc2)c[n+]1[O-]	.	.	.	i
Cc1cccc2nnc(N3CCN(C(=O)CCc4ccccc4)CC3)n12	-4.5%	16.6%	8.0	25.1µM*
Cc1ncc(CO)c(CN2CCCC23Cc2ccccc2CNC3=O)c1O (centres undefined)	8.0%	-3.0%	-8.4	79.4µM*
Cc1ccccc1C(=O)NCc1nnc2cc(-c3nc(C4CC4)no3)ccn12	-24.1%	?	5.9	28.2µM*
Cc1ccc(-n2ncc(C(=O)N3CCN(C(=O)c4ccco4)CC3)c2C2CCN(C(=O)OC(C)(C)C)CC2)cc1	-3.3%	-22.0%	7.4	?
Cc1cccc(C)c1-c1nc(C(=O)N(C)C)n2ccccc12	-0.2%[87.6 µM]	-1.5%[87.6 µM]	30.4	39.8µM*
Cc1ccc2c(c1)cc(C(=O)NCc1cccs1)n2C	.	.	.	i
COc1ccc(CN2C[C@@H](CO)[C@H](c3ccncc3)C2)c(OC)c1	-12.9%	-9.6%	-7.0	?
COc1ncccc1-c1ccnc(-c2nnc(C)n2Cc2ccccc2)c1	-4.4%[87.6 µM]	22.9%[87.6 µM]	-1.3	28.2µM*
O=S(=O)(c1ccc(F)cc1)N(Cc1nc(-c2ccccc2)no1)C1CCCCC1	-2.8%	4.8%	-19.3	?
COc1ccccc1-c1ccc(C(=O)N2C[C@@H](N(C)C)[C@H](C(C)C)C2)cc1	-19.8%	-13.0%	-16.9	28.2µM*
c1ccc(OCc2noc(-c3ccc(NCC4CCCCO4)nc3)n2)cc1 (centres undefined)	-9.0%	133.4%	13.0	?
Cc1cc(C(=O)C(=O)Nc2nnc(C(C)C)s2)c(C)n1-c1ccccc1	26.0%	?	0.9	?
O=C1NCc2ccccc2CC12CCCN2Cc1ccnc2ccccc12 (centres undefined)	8.0%	?	-9.4	50.1µM*
O=C(Cc1ccc(F)cc1)NCc1nnc2ccc(-c3ccc(Cl)cc3)nn12	-7.4%	-9.3%	13.9	?
CC(C)CNc1ccc2c(n1)C(C)(C(=O)NC1CC1)CN(Cc1ccccc1)C2 (centres undefined)	?	?	10.8	i
COc1ccc(Cc2nc3nccc(-c4ccc(OC)cc4F)n3n2)cc1	-24.4%	-13.7%	-12.7	28.2µM*
CN(CCNC(=O)c1cccnc1N1CC2CC(C1)[C@H]1CCCC(=O)N1C2)C1CCCCC1 (some centres undefined)	-5.0%	-7.1%	5.5	31.6µM*
COc1ccccc1CC(=O)NCc1nnc2ccc(-c3ccc(C)c(C)c3)nn12	-16.8%	-20.2%	0.6	31.6µM*
Cc1ccc(S(=O)(=O)c2nc(-c3ccco3)oc2SCC(=O)c2ccc(Cl)cc2)cc1	-13.3%	-16.7%	-7.2	i
COc1ccccc1C(=O)NCCn1ccn2nc(-c3ccc(C)c(C)c3)cc2c1=O	1.2%	-9.1%	-13.6	28.2µM*
COc1ccccc1NCC(=O)N1CCN(S(=O)(=O)c2ccccc2)CC1	.	.	.	i
CC1(CNCc2ccccc2)COc2ccc(C(=O)NCc3cccs3)cc2N1 (centres undefined)	-29.4%[87.6 µM]	0.3%[87.6 µM]	3.6	31.6µM*
Cc1ccc(C)c(N2CCN(c3nc4ccc(C)cc4nc3-n3nc(C)cc3C)CC2)c1	-0.7%	7.0%	1.4	i

Assay outcomes from PubChem BioAssay.
